# In the supplement of paper PMC7695840:
# Where a name gives a salt, the structure may show the parent alone.
# Tested on: Staphylococcus aureus MW2 delta-mecA (mecA-)
# Assay: normalized GFP fluorescence (growth of mecA- strain) (fraction of control range); higher = more growth of mecA- strain
# Settings: compound concentration: 150 uM; cefoxitin: subinhibitory; fluorescent label: GFP
# Procedure, shortened: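 Two pre-induced S. aureus MW2 strains, one with the gene labeled by DsRed and one lacking it labeled by GFP, were mixed 1:1 in LB with a subinhibitory antibiotic dose set daily. The mix went at 5 µL/well onto 150 μM compound (1.5% DMSO) in 1536-well plates, single replicate, and grew unshaken 20 h at 37 °C, 90% humidity. DsRed (540/590) and GFP (485/520) values were scaled per plate between single-strain control medians, and plates with high untreated ratios or rows with DsRed/GFP >10 were left out.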
row,Structure (SMILES),normalized GFP fluorescence
1,NC(=O)c1ncn([C@@H]2O[C@H](CO)[C@@H](O)[C@H]2O)c1N [Acadesine],0.499
2,COC(=O)N[C@H](C(=O)N1CCC[C@H]1c1ncc(-c2ccc(-c3ccc(-c4cnc([C@@H]5CCCN5C(=O)[C@@H](NC(=O)OC)C(C)C)[nH]4)cc3)cc2)[nH]1)C(C)C,0.242
3,CC[N+](CC)(CC)CCOc1cccc(OCC[N+](CC)(CC)CC)c1OCC[N+](CC)(CC)CC,0.163
4,Cc1cccc(Nc2ccccc2C(=O)O)c1C [Mefenamic Acid],0.0909
5,CCc1cc(C(N)=S)ccn1,0.386
6,C[C@@H]1C[C@H]2[C@@H]3CCC4=CC(=O)C=C[C@]4(C)[C@@]3(Cl)[C@@H](O)C[C@]2(C)[C@@]1(OC(=O)c1ccco1)C(=O)CCl,0.456
7,CCS(=O)(=O)N1CC(CC#N)(n2cc(-c3ncnc4[nH]ccc34)cn2)C1,0.236
8,N#Cc1ccc(C(c2ccc(C#N)cc2)n2cncn2)cc1,0.628
9,CCCN(CCC)CCc1cccc2c1CC(=O)N2,0.224
10,NC[C@@H]1O[C@H](O[C@H]2[C@@H](O)[C@H](O[C@@H]3[C@@H](O)[C@H](N)C[C@H](N)[C@H]3O[C@H]3O[C@H](CO)[C@@H](O)[C@H](O)[C@H]3N)O[C@@H]2CO)[C@H](N)[C@@H](O)[C@@H]1O,0.422
11,Nc1nc(=O)c2nc(CNc3ccc(C(=O)N[C@@H](CCC(=O)O)C(=O)O)cc3)cnc2[nH]1,0.21
12,CN1C(C(=O)Nc2ccccn2)=C(O)c2sc(Cl)cc2S1(=O)=O,0.116
13,CC(=O)Nc1c(I)c(NC(C)=O)c(I)c(C(=O)O)c1I,0.477
14,O=NN(CCCl)C(=O)NCCCl,0.549
15,C[C@H](Cc1cc2c(c(C(N)=O)c1)N(CCCO)CC2)NCCOc1ccccc1OCC(F)(F)F [Silodosin (Rapaflo)],0.269
16,Nc1nc(=O)[nH]cc1F,0.282
17,CC(C)OC(=O)OCOP(=O)(CO[C@H](C)Cn1cnc2c(N)ncnc21)OCOC(=O)OC(C)C [Tenofovir Disoproxil Fumarate],0.238
18,CC[C@@H]([C@H](C)O)n1ncn(-c2ccc(N3CCN(c4ccc(OC[C@@H]5CO[C@@](Cn6cncn6)(c6ccc(F)cc6F)C5)cc4)CC3)cc2)c1=O [Posaconazole],0.833
19,C#C[C@]1(OC(C)=O)CC[C@H]2[C@@H]3CCC4=C[C@@H](OC(C)=O)CC[C@@H]4[C@H]3CC[C@@]21C,0.192
20,N#C[C@@H]1CCCN1C(=O)CNC12CC3CC(CC(O)(C3)C1)C2 [Vildagliptin (LAF-237)],0.68

row,Structure (SMILES),normalized GFP fluorescence
1,CC(=O)N[C@H]1[C@H]([C@H](O)[C@H](O)CO)OC(C(=O)O)=C[C@@H]1NC(=N)N [Zanamivir (Relenza)],0.233
2,COCCOC(=O)C1=C(C)NC(C)=C(C(=O)OC(C)C)C1c1cccc([N+](=O)[O-])c1 (stereo not given),0.032
3,COc1ccc(CNc2nc(N3CCC[C@H]3CO)ncc2C(=O)NCc2ncccn2)cc1Cl [Avanafil],0.53
4,CCCCC(=O)O[C@H]1CC[C@H]2[C@@H]3CCc4cc(O)ccc4[C@H]3CC[C@]12C,0.109
5,O=C(NCCN1CCOCC1)c1ccc(Cl)cc1 [Moclobemide],0.558
6,CCCCNc1cc(C(=O)O)cc(S(N)(=O)=O)c1Oc1ccccc1,0.446
7,CCOC(=O)[N-]c1c[n+](N2CCOCC2)no1,0.369
8,CN1CCN(c2c(F)cc3c(=O)c(C(=O)O)cn(CCF)c3c2F)CC1 [Fleroxacin (Quinodis)],0.0169
9,CCNC(=O)CCC/C=C\C[C@@H]1[C@@H](/C=C/[C@@H](O)CCc2ccccc2)[C@H](O)C[C@@H]1O [Bimatoprost],0.224
10,CCOc1cc(CC(=O)N[C@@H](CC(C)C)c2ccccc2N2CCCCC2)ccc1C(=O)O,-0.00461
11,O=C(O)CCCCCCCC(=O)O,0.422
12,NC(=O)c1ccccc1O,0.52
13,CCCCC(=O)N(Cc1ccc(-c2ccccc2-c2nnn[nH]2)cc1)[C@H](C(=O)O)C(C)C,0.105
14,CN1CCN(C(c2ccccc2)c2ccccc2)CC1,0.231
15,CN[C@@H]1[C@H](O[C@H]2[C@H](O[C@H]3[C@H](O)[C@@H](O)[C@H](NC(=N)N)[C@@H](O)[C@@H]3NC(=N)N)O[C@@H](C)[C@]2(O)CO)O[C@@H](CO)[C@H](O)[C@H]1O,0.292
16,CCC1(C)OC(=O)N(C)C1=O (stereo not given),0.387
17,CCCc1nc2c(C)cc(-c3nc4ccccc4n3C)cc2n1Cc1ccc(-c2ccccc2C(=O)O)cc1,0.106
18,CCOC(=O)[C@H](CCc1ccccc1)N[C@@H](C)C(=O)N1Cc2ccccc2C[C@H]1C(=O)O,0.324
19,CC(C)(C)NCC(O)c1ccc(O)c(CO)c1 (stereo not given) [Salbutamol sulfate (Albuterol)],0.318
20,CC(=O)c1ccc(S(=O)(=O)NC(=O)NC2CCCCC2)cc1,0.35
